One assay deals with Klebsiella pneumoniae. The following applies: Concentration 32 ug.mL-1;; ASSAY_TEST Inhibition of Bacterial Growth; detection method Absorption (OD600); MEDIA CAMHB; plate type 384well; NBS; CORNING #3640; time 18 hr.
Another assay relates to Candida albicans. To be noted: Concentration 32 ug.mL-1; ASSAY_TEST Inhibition of Fungal Growth; detection method Absorption (OD530).
A further assay concerns Cryptococcus neoformans. To be noted: Concentration 32 ug.mL-1; ASSAY_TEST Inhibition of Fungal Growth; detection method Resazurin; Absorption (OD600-OD570); plate type 384well; NBS; CORNING #3640.

Experimental findings from ChEMBL document CHEMBL4513146, “CO-ADD screening of Karazin Kharkiv National University (Ukraine) compounds” are described below.

Measured potencies and affinities stand elsewhere.

In the case of `COc1cccc(CNC(=O)CSc2nnc3c(=O)n(-c4cccc(OC)c4)ccn23)c1`, the Inhibition in the assay on Klebsiella pneumoniae was 10.15%; in the assay with Candida albicans, 1.25%; with Cryptococcus neoformans, -6.98%.
For `CCOc1ccc(NC(=O)Cn2nc3ccc(Sc4cccc(F)c4)nn3c2=O)cc1`, in that order: 0.85%, 6.64% and -8.03%.
The like results for `CCc1ccc(N(Cc2cccc(F)c2)S(=O)(=O)c2cccn3c(C)nnc23)cc1` were, in that order, 8.24%, 0.68% and -10.22%.
The like results for `CCc1ccc(N(Cc2cccc(OC)c2)S(=O)(=O)c2cccn3cnnc23)cc1` were, in that order, 14.16%, 4.11% and -10.89%.
On to `COC(=O)c1ccccc1NC(=O)Cn1nc2c(Oc3ccccc3)nccn2c1=O`, for which the Inhibition with Klebsiella pneumoniae was 8.23%; in the assay on Candida albicans it was 7%; in the assay with Cryptococcus neoformans, -9.79%.
Turning to `O=C(Cn1nc2c3sc(N4CCCC4)nc3ncn2c1=O)Nc1ccc(C(F)(F)F)cc1`, the Inhibition in the assay with Klebsiella pneumoniae is 13.17%; in the assay with Candida albicans it was 1.98%; in the assay on Cryptococcus neoformans, -9.31%.
Take `Cc1cccc(NC(=O)Cn2nc3c(SC4CCCCC4)nccn3c2=O)c1C`: the Inhibition is 7.9% in the assay with Klebsiella pneumoniae, -1.44% in the assay on Candida albicans and -15.81% in the assay on Cryptococcus neoformans.
For `COc1ccc(C)cc1NC(=O)Cn1nc2c3cc(-c4ccc(C)c(C)c4)nn3ccn2c1=O`, in that order: 11.68%, 0.52% and -9.82%.
On to `COc1ccc(NC(=O)Cn2nc3nc(N4CCOCC4)ccn3c2=O)cc1Cl`, for which the Inhibition in the assay with Klebsiella pneumoniae is given as 17.46%; with Candida albicans it was 1.98%; with Cryptococcus neoformans, -8.34%.
The like results for `CCOc1ccc(-n2ccn3c(SCC(=O)Nc4ccc(Cl)cc4)nnc3c2=O)cc1` were, in that order, 5.78%, 3.69% and -6.67%.
In the case of `CC(C)c1nnc2c(SCC(=O)Nc3ccc4c(c3)OCO4)nc3ccccc3n12`, the results for the Inhibition with Klebsiella pneumoniae, in the assay on Candida albicans and with Cryptococcus neoformans were 4.73%, -0.7% and -20.34%, respectively.
As for `COc1ccc(NC(=O)Cn2nc3c(Oc4cccc(F)c4)nccn3c2=O)cc1`, the Inhibition with Klebsiella pneumoniae is reported as -11.98%; with Candida albicans it was 4.65%; with Cryptococcus neoformans it was -6.95%.
In the case of `Cc1cc2nn(CC(=O)Nc3ccc4c(c3)OCCO4)c(=O)n2c(Nc2ccccc2C)n1`, the Inhibition in the assay on Klebsiella pneumoniae is on record as 6.73%; in the assay on Candida albicans, 7.15%; in the assay on Cryptococcus neoformans it was -3.99%.
For `Cc1ccc(C)c(-c2cc3c4nnc(SCC(=O)Nc5cccc(Br)c5)n4ccn3n2)c1`, in that order: -2.64%, 49.44% and -19.95%.
On to `Cc1ccc(Sc2ccc3nn(CC(=O)Nc4ccc(F)c(Cl)c4)c(=O)n3n2)cc1`, for which the figures for the Inhibition in the assay on Klebsiella pneumoniae, with Candida albicans and in the assay with Cryptococcus neoformans were 6.66%, 6.36% and -7.28%, respectively.
On to `Cc1cc(NC(=O)Cn2c(=O)c3nnc(C(C)C)n3c3ccccc32)ccc1Br`, for which the Inhibition is recorded as 7.01% with Klebsiella pneumoniae, 3.1% in the assay on Candida albicans and -11.52% with Cryptococcus neoformans.
For the compound `COc1ccc(NC(=O)Cn2nc3c(Sc4ccccc4)nccn3c2=O)c(OC)c1`, the Inhibition in the assay with Klebsiella pneumoniae is recorded as 2.54%; in the assay on Candida albicans, 2.27%; in the assay on Cryptococcus neoformans, -16.55%.
As for `COc1ccc(NC(=O)Cn2nc3c(Sc4ccccc4)nccn3c2=O)cc1OC`, the Inhibition in the assay with Klebsiella pneumoniae is recorded as 6.09%; with Candida albicans, 1.58%; in the assay with Cryptococcus neoformans it was -22.41%.
The like results for `O=c1c2sccc2n2c(=O)n(Cc3ccc(F)cc3)nc2n1Cc1cccs1` were, in that order, 10.32%, 43.23% and -26.83%.
Regarding `O=c1c2sccc2n2c(=O)n(Cc3c(F)cccc3Cl)nc2n1Cc1cccs1`, the figures for the Inhibition in the assay on Klebsiella pneumoniae, in the assay on Candida albicans and in the assay on Cryptococcus neoformans were 11.77%, -0.79% and -29.08%, respectively.
The like results for `Cc1cc2nn(CC(=O)Nc3ccccc3F)c(=O)n2c(Nc2ccc(C)c(F)c2)n1` were, in that order, 4.36%, 4.06% and -8.37%.
As for `Cc1ccc(NC(=O)CSc2nc3ccccc3n3cnnc23)c(Br)c1`, the Inhibition was 0.14% with Klebsiella pneumoniae, 3.27% in the assay on Candida albicans and -26.85% in the assay on Cryptococcus neoformans.
For the compound `COc1ccccc1-n1ccn2c(SCC(=O)N3CCN(c4ccccc4F)CC3)nnc2c1=O`, the Inhibition was 14.09% in the assay with Klebsiella pneumoniae, 3.15% with Candida albicans and -10.82% in the assay with Cryptococcus neoformans.
The like results for `COc1ccc(C)cc1NC(=O)CSc1nc2ccccc2n2cnnc12` were, in that order, 9.24%, 2.39% and -3.58%.
In the case of `COc1ccc(-c2cc3c4nnc(CCC(=O)NCc5cccs5)n4ccn3n2)cc1`, the figures for the Inhibition in the assay on Klebsiella pneumoniae, with Candida albicans and with Cryptococcus neoformans were 6.72%, -0.32% and -11.02%, respectively.
Take `Cc1ccc(-c2ccc3nn(Cc4ccc(F)cc4Cl)c(=O)n3n2)cc1C`: the Inhibition with Klebsiella pneumoniae is given as 16.15%; in the assay with Candida albicans it was -0.6%; with Cryptococcus neoformans, -24.45%.
Regarding `COc1ccccc1NC(=O)Cn1nc2c3c4c(sc3ncn2c1=O)CCCC4`, the Inhibition was 5.77% in the assay on Klebsiella pneumoniae, 0.98% with Candida albicans and -22.92% in the assay on Cryptococcus neoformans.
Consider `O=C(Cn1nc2c(SC3CCCCC3)nccn2c1=O)Nc1ccccc1Br`, for which the Inhibition is given as 3.34% in the assay with Klebsiella pneumoniae, 3.41% in the assay on Candida albicans and -1.71% with Cryptococcus neoformans.
The like results for `Cc1ccc(Oc2nccn3c(=O)n(CC(=O)Nc4ccc(C)cc4Br)nc23)cc1` were, in that order, 1.71%, 0.3% and -4.1%.
`O=S(=O)(c1cccn2cnnc12)N(Cc1ccccc1F)c1ccc(F)c(F)c1`: the Inhibition with Klebsiella pneumoniae is 13.33%; with Candida albicans it was 5.39%; in the assay with Cryptococcus neoformans it was -3.16%.
Consider `O=C(Cn1nc2c3cc(-c4ccc(Cl)cc4)nn3ccn2c1=O)Nc1ccc(F)cc1`, for which the Inhibition in the assay on Klebsiella pneumoniae is given as 10.41%; in the assay on Candida albicans it was 1.82%; in the assay on Cryptococcus neoformans, -10.24%.

As usually defined, the Inhibition is the relative decrease from the control value, in per cent.
